49 compounds from paper PMC4336329 (PLoS ONE, 2015) can be followed below.

About 14,000 (4.5%) of roughly 310,000 compounds showed an effect of 50% or more. The effect is printed as a negative number. The list comes from a sample in which strong results are over-represented; it also holds similar structures and randomly drawn compounds.
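Also: peak tail current of the secondary pulse compared with the same well before compound.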

This assay deals with human ether-à-go-go-related gene (hERG) potassium channel (human, UniProt Q12809). In words: primary screen, population patch clamp on CHO cells stably expressing hERG; higher = less effect of the substance.
Sequence of human ether-à-go-go-related gene (hERG) potassium channel (Q12809 whole entry, looked up): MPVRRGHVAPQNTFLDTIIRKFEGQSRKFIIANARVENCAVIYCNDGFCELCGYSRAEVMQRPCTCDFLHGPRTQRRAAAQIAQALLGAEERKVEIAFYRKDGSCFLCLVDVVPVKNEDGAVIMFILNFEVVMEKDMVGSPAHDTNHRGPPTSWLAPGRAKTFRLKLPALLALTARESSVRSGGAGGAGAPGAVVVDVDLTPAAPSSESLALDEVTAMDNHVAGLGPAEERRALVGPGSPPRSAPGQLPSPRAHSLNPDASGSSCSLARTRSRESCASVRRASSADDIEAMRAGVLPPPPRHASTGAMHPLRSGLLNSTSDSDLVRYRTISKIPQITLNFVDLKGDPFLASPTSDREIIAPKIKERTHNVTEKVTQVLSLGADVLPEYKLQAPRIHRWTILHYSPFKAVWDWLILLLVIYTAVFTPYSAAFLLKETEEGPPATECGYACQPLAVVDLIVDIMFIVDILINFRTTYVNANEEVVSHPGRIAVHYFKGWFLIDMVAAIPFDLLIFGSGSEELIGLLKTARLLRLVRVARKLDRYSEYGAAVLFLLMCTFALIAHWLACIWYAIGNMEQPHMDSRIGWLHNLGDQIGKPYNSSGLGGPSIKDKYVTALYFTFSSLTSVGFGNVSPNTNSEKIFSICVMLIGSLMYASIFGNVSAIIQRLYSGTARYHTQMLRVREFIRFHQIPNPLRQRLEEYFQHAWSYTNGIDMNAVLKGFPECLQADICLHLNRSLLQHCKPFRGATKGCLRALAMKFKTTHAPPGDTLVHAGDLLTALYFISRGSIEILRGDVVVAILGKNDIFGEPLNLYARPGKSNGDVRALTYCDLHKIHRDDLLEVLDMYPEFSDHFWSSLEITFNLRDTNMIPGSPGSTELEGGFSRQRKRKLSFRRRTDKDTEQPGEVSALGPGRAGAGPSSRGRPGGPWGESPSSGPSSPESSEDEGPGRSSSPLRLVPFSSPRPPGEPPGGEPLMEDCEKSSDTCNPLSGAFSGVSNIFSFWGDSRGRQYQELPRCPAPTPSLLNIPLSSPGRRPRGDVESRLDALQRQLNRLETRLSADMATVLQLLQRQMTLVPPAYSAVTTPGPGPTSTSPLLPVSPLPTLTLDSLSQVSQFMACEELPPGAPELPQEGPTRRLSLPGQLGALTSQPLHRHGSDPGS
`CN1CCN(c2ccc(NC(=O)c3cccc(OCc4ccccc4)c3)cc2)CC1`: the “hERG current change (%, negative = inhibition) at 10uM” value is -8.95%. Regarding `CC(C)Oc1ccccc1OCCN(C)C.O=C(O)C(=O)O`, the “hERG current change (%, negative = inhibition) at 10uM” value is on record as 6.22%. Next, `Clc1ccc(OCCN2CCCCC2)cc1Cl.O=C(O)C(=O)O`: -42.1%; `COc1ccc(C(=O)N2CCC(CCC(=O)Nc3cccc(C)c3)CC2)cc1`: -68.3%; `COc1cc2c(C(=O)N3CCN(c4cccc(Cl)c4)CC3)cn(C)c(=O)c2cc1OC`: -53.1%. Next, `Cn1nc(C(=O)NCc2cccc(Cl)c2)c2c1-c1ccccc1S(=O)(=O)C2`: 9.4%; `CCOC(=O)C1CCN(C(=O)c2cc3c(-c4ccc(OC)c(OC)c4)nn(C)c3s2)CC1`: -17%; `Cc1ccc(NC(=O)c2cc3ccccc3o2)cc1Cl`: 19.7%.

Take `Cc1csc(NC(=O)CSc2nccn2Cc2ccco2)n1`: the “hERG current change (%, negative = inhibition) at 10uM” value is reported as 4.55%. In the case of `CCn1c(C)nc2cc(C(=O)NNC(=S)Nc3ccc(F)cc3)ccc21`, the “hERG current change (%, negative = inhibition) at 10uM” value is reported as 15.9%. Next, `CCN(CC(=O)NCc1cccs1)C(=O)CCC(=O)c1ccc(C)cc1`: -46.9%; `NC(=O)c1ccc(NCC2CCCO2)c([N+](=O)[O-])c1` (stereo not shown): 12.7%. Turning to `CSCC[C@H](NC(=O)c1nn(C)c(=O)c2ccccc12)c1nc2ccccc2[nH]1`, the “hERG current change (%, negative = inhibition) at 10uM” value was -3.07%. Next, `Cc1ccn2c(C(=O)N/N=C/c3ccc(CNC(=O)C(=O)Nc4ccc(C)c(C)c4)o3)c(C)nc2c1`: -57%; `CC(=O)c1cnc2cc(-c3ccc(C)cc3)nn2c1C`: -4.26%; `COc1cc(NC(=O)c2ccc(F)cc2)c(OC)cc1Cl`: 3%.

As to `CCNc1nc(NCC)nc(NS(=O)(=O)c2ccc(N)cc2)n1`, the “hERG current change (%, negative = inhibition) at 10uM” value is recorded as 22.7%. For `CC(C)c1ccc(C(=O)N2CCN(c3cnn(C)c(=O)c3Cl)CC2)cc1` the value was -64.4%. For `O=C1COc2ccc(S(=O)(=O)NCCc3ccccc3)cc2N1` the value was 10.7%; for `CN1CCN(CCOc2cccc(Cl)c2)CC1.Cl`, 1.19%; for `CN(Cc1cn[nH]c1-c1ccc(-c2ccccc2)cc1)CC1CCOCC1`, -46.2%. With `CCOC(=O)c1c(NC(=O)Cc2ccccc2)sc2c1CCN(C)C2.Cl`, the “hERG current change (%, negative = inhibition) at 10uM” value was -53%.

For `COc1ccc(NCc2nnc(SCC(=O)Nc3ccc(OC)cc3OC)o2)cc1`, the “hERG current change (%, negative = inhibition) at 10uM” value turned out to be -9.35%. As for `O=C(NCc1ccncc1)c1cc(F)c(F)cc1Cl`, the “hERG current change (%, negative = inhibition) at 10uM” value amounted to 14.2%. Next, `Cc1ccc(C(=O)N/C(=C/c2ccc(Cl)cc2)C(=O)NCC2CCCO2)cc1` (stereo not shown): -48.7%. `CCn1c(CNC(=O)COc2ccc(C(C)C)cc2)nnc1SCC(=O)Nc1ccccc1C(C)C`: the “hERG current change (%, negative = inhibition) at 10uM” value was -55.1%. Next, `O=C(CCCN1C(=O)/C(=C\c2ccccc2)SC1=S)Nc1ccc(O)cc1C(=O)O`: 18.1%.

As for `COc1ccc(C2C(C#N)=C(N)Nc3onc(C(C)(C)C)c32)c(OC)c1` (stereo not shown), the “hERG current change (%, negative = inhibition) at 10uM” value is given as 3.15%. As for `COc1ccc(N2CC(NC(=O)c3cccc4ccccc34)CC2=O)cc1OC` (stereo not shown), the “hERG current change (%, negative = inhibition) at 10uM” value is given as -2.85%. Regarding `CN(C)CCn1c(=O)n(C2CCCCC2)c(=O)c2c3c(sc21)CCCCC3`, the “hERG current change (%, negative = inhibition) at 10uM” value stood at -25.3%.

Regarding `C[n+]1cccc(C2C(C#N)=C(N)Oc3c2ccc2ccccc32)c1.[I-]` (stereo not shown), the “hERG current change (%, negative = inhibition) at 10uM” value was found to be 13.7%. For `Cc1cccc2c(=O)oc(-c3ccccc3Cl)nc12`, the “hERG current change (%, negative = inhibition) at 10uM” value is on record as 14.2%. As for `Cc1nc2cc(NCc3nc4ccccc4n3Cc3ccccc3)ccc2n1C`, the “hERG current change (%, negative = inhibition) at 10uM” value is on record as -82%. Next, `CCOc1ccc(NC(=O)c2ccc(NC(=S)NC3CCCCC3)cc2)cc1`: 20.9%. Take `COc1ccccc1Nc1nc(N)nc(CN2CCCCCC2)n1`: the “hERG current change (%, negative = inhibition) at 10uM” value is given as -57.7%. Consider `CCN(CC)Cc1c(O)ccc2occ(C(=O)c3ccccc3)c12`, for which the “hERG current change (%, negative = inhibition) at 10uM” value is on record as -72.6%. For `N#CCCN1CCN(S(=O)(=O)c2ccc(S(=O)(=O)N3CCCC3)cc2)CC1` the value was 4.66%; for `CCn1cc(C(=O)NCc2cccc(C(F)(F)F)c2)c(=O)c2ccc(C)nc21`, 2.71%; for `Cc1cccc(C)c1NC(=O)CN(C)C(=O)c1ccccc1Sc1ccccc1C#N`, -4.76%.

In the case of `CSc1ccccc1NC(=O)CN(C)C(=O)c1ccc2c(c1)OCCO2`, the “hERG current change (%, negative = inhibition) at 10uM” value is 5.66%. Turning to `CC(=O)Oc1ccccc1/C=C/c1ccc2ccccc2[n+]1C.[I-]`, the “hERG current change (%, negative = inhibition) at 10uM” value is 11.3%. `NS(=O)(=O)c1ccc(NC(=O)c2c(Cl)cccc2Cl)cc1`: the “hERG current change (%, negative = inhibition) at 10uM” value is reported as 9.38%. Take `O=C(CSc1nnc(COc2ccc3c(c2)CCCC3)o1)Nc1ccc(F)cc1`: the “hERG current change (%, negative = inhibition) at 10uM” value worked out at 10.2%.

For `Cn1cc(CN2CCCC(C(=O)Nc3ccc(-c4cccc(F)c4)cc3)C2)cn1` (stereo not shown), the “hERG current change (%, negative = inhibition) at 10uM” value is given as -43.9%. For `O=C(COC(=O)c1ccccc1C(=O)N1CCN(c2ccccc2)CC1)NCc1ccccc1` the value was -58%. Next, `O=C(CN1CCOCC1)N/N=C/c1ccc(-c2cccc(Cl)c2Cl)o1`: -73.4%; `COc1ccccc1NC(=O)CSc1nnc(-c2ccco2)n1N`: -3.82%. For the compound `Cc1ccc(OCCCC(=O)Nc2ccc(S(=O)(=O)N3CCOCC3)cc2)cc1`, the “hERG current change (%, negative = inhibition) at 10uM” value stood at -25.7%.

Turning to `N#CC(c1ccccc1)N(CCCCl)C(=O)c1ccccc1` (stereo not shown), the “hERG current change (%, negative = inhibition) at 10uM” value stood at -18.9%.
